Assay outcomes (PubChem)
TMEM16A act – activators or potentiators of mouse TMEM16A chloride channel; Q8BHY3; HEK293 TMEM16A/YFP-H148Q/I152L, iodide quench fluorescence; active compounds read low; B-score at 10 µM; 340,000 tested, 0.3% active;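 active = fluorescence-ratio B-score plate-corrected deviation score at least 3 library SD below zero, with starting fluorescence score within 5 deviations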;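 note: channel opened by trigger with iodide after compound preincubation; score built on the fluorescence ratio of max minus min over baseline; more negative score means more quench and so TMEM16A activation or potentiation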
DAGLB inhibitor – blocks human DAGLB lipase activity; 340,000 tested, 0.059% active; HEK293T DAGLB membrane lysate, EnzChek fluorogenic substrate; Q8NCG7; inhibition, % at 5.17 µM; in the data active = inhibition above about 34%;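 note: 0% = enzyme with vehicle and 100% = wells lacking enzyme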
hiPSC survival – enhancers of human iPSC single-cell survival; survival enhancement, % at 20 µM; hiPSC single-cell survival, ATPlite luminescence; 100% = ROCK inhibitor wells, 0% = DMSO; 360,000 tested, 0.044% active; in the data active = survival enhancement above about 18%;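 note: cells exposed to compounds for 16 hours before the ATP read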
TMEM16A inh – mouse TMEM16A channel inhibition, primary screen; Q8BHY3; HEK293 TMEM16A/YFP iodide influx fluorescence, ionomycin; normalized B-score (activity score, 25-100; higher = stronger inhibition) at 10 µM; 310,000 tested, 1.2% active;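 active = ratio plate-corrected score three or more library SD toward inhibition, starting fluorescence score within five deviations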;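 note: score derived from kinetic fluorescence span divided by baseline fluorescence per well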
ABCB6 inh MLPCN – inhibitors of human ABC transporter ABCB6; Q9NP58; fluorescence ratio to DMSO, % at 10 µM; 360,000 tested, 0.19% active; K562-ABCB6 porphyrin accumulation, flow cytometry, 1 h; active compounds read low; AID 602162;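 active = fluorescence ratio to DMSO below 75%, the collection mean minus 3 SD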;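 note: signal is porphyrin accumulated inside mitochondria; 100% equals median channel fluorescence of DMSO control wells; lower ratio means ABCB6 inhibition with less porphyrin fluorescence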
TMEM16A reconf – re-confirmation of mouse TMEM16A chloride channel inhibitors | 2,300 tested, 39% active | inhibition, % at 10 µM | AID 652189 | shares compounds with TMEM16A inh | HEK293 TMEM16A/YFP-H148Q, iodide quench fluorescence; ionomycin added to raise cell calcium;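 active = mean duplicate percent inhibition, scaled so buffer wells are 0 and the reference blocker 100, over three buffer SD above buffer mean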
HEK293 Ca mobil – calcium mobilization counter-screen hit for TMEM16A inhibitor series; shares compounds with TMEM16A inh; TMEM16A/YFP HEK293, Fluo4 calcium mobilization; calcium response (% of ionomycin), % at 10 µM; 2,300 tested, 2% active; AID 652231;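 active = duplicate-averaged calcium signal over 20% of the ionomycin maximum, relative to buffer baseline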;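 note: each well's signal is peak minus trough fluorescence divided by its pre-addition baseline; 0% = buffer wells and 100% = ionomycin wells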
YFP-HEK293 quench – acts in parental YFP-HEK293 cells lacking TMEM16A, counter-screen. shares compounds with TMEM16A inh. iodide YFP quench, ionomycin. YFP ratio F(max-min)/F0 at 10 µM. 2,300 tested, under 10 active;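 active = yellow fluorescent protein signal ratio exceeding the buffer control mean by over 5 SD of those controls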;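 note: ratio is mean of duplicate wells from kinetic YFP trace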
ClC-1 rat inh – blocks the rat ClC-1 voltage-dependent chloride channel. CHO ClC-1-YFP, iodide influx fluorescence quench; iodide control reads 0, buffer control 100. AID 652236. shares compounds with TMEM16A inh. 2,300 tested, under 10 active. ratio percent, % at 10 µM;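 active = duplicate-mean ratio percent above the mean of iodide-only control wells, which defines zero, plus 5 of their SD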;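 note: higher percent means stronger block of ClC-1 iodide influx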
Numbers without * were called inactive; i = inactive; / = no result given. The list is not random: actives were taken first. Their share in the collection is about 1.5%.

SMILES | TMEM16A act | DAGLB inhibitor | hiPSC survival | TMEM16A inh | ABCB6 inh MLPCN | TMEM16A reconf | HEK293 Ca mobil | YFP-HEK293 quench | ClC-1 rat inh
OC(COC(c1ccccc1)c1ccccc1)CN1CCN(c2cccc(Cl)c2)CC1 (stereo unspecified) | i | -7 | 0 | 25* | 100 | i | i | -0.9 | -10
C=C(C)C1CC=C(C)/C(=N/NC(=O)CNc2ccc(OCC)cc2)C1 (stereo unspecified) | i | -2 | 2 | 25* | 94 | i | i | -1.1 | 0
C#CCOCCOCCOCCNc1nc(N2CCN(C(=O)CCCCCCCCCCNC(=O)[C@H](CCCCN)n3cc(C)nn3)CC2)nc(N2CCN(C(=O)CCCCCCCCCCNC(=O)[C@@H]([C@H](C)O)n3cc(C)nn3)CC2)n1 | i | -3 | 2 | i | 93 | / | / | / | /
O=C(OCc1nc2ccccc2s1)C1CCN(C2=NS(=O)(=O)c3ccccc32)CC1 | i | 1 | 2 | 25* | 90 | 16%* | i | -0.89 | -4
CCOC(=O)C1=C(COC(=O)/C=C/c2ccc(F)cc2)NC(=O)NC1C (stereo unspecified) | / | -3 | 3 | / | 96 | / | / | / | /
NS(=O)(=O)c1ccc(NC=C2C(=O)OC3(CCCCC3)OC2=O)cc1 | i | 1 | 3 | i | 94 | / | / | / | /
COCCN(C(=O)COC(=O)C1CC(=O)N(c2ccc(C)cc2)C1)c1c(N)n(Cc2ccccc2)c(=O)[nH]c1=O (stereo unspecified) | / | -1 | 2 | / | 101 | / | / | / | /
O=C1NC[C@@H](CCCCN2CCN(CCc3ccccc3)C(=O)C2=O)N(CCc2ccc(O)cc2)C1=O | / | / | 1 | / | 92 | / | / | / | /
COc1ccc(-c2cc(C(F)(F)F)c3c(=O)n(-c4ccccc4)[nH]c3n2)cc1 | i | 8 | 2 | 100* | 106 | 23%* | i | -1.2 | -4
CCCCOCCCNc1ncnc2c1[nH]c1ccccc12 | i | 3 | -4 | 100* | 97 | 56%* | i | -0.8 | -29
CCOCCn1c(CN2CCN(c3ccc(OC)cc3)CC2)nc2c1c(=O)n(C)c(=O)n2C | i | 2 | -2 | i | 97 | / | / | / | /
CCN(CC)S(=O)(=O)c1cccc(-c2nnc(SCc3nc4ccccc4s3)o2)c1 | i | -5 | -2 | 100* | 91 | 18%* | i | -0.91 | 0
CCOC(=O)C1CCCN(S(=O)(=O)NC[C@H]2O[C@@H](n3cnc4c(N)ncnc43)[C@H](O)[C@@H]2O)C1 (stereo partly specified) | / | -1 | -2 | / | 95 | / | / | / | /
O=C1CC(c2ccccc2)CC(O)=C1C=NCc1ccccc1 (stereo unspecified) | i | 1 | -2 | i | 103 | / | / | / | /
CC(=O)OC1CC(C)N(C(=O)c2ccccc2)c2ccc(C)cc21 (stereo unspecified) | i | -1 | 2 | 100* | 101 | i | i | -1.1 | -5
COc1ccc(C2=NS(=O)(=O)N(C)C(C(=O)Nc3ccc4c(c3)OCO4)=C2)cc1 | i | 4 | -1 | i | 96 | / | / | / | /
Cc1c(NC(=O)C(C)Sc2ccccc2)c(=O)n(-c2ccccc2)n1C (stereo unspecified) | i | -1 | 1 | i | 101 | i | i | -0.82 | -8
COc1ccccc1CN(C)C(=O)c1ccc(COc2ccccc2)cc1 | i | -3 | 1 | 100* | 95 | i | i | -0.92 | -2
O=S(=O)(Nc1nc(-c2ccccc2)cs1)c1cccc(C(F)(F)F)c1 | i | 20 | 0 | 100* | 93 | 25%* | i | -1 | -20
CN(c1ccccc1)S(=O)(=O)c1ccc(NC(=O)c2nc(S(C)(=O)=O)ncc2Cl)cc1 | -5.5* | 0 | 13 | 25* | 40* | 18%* | i | -1 | -5
Cc1ccc(OCc2cc(C(=O)NC3CCCCC3)no2)cn1 | i | 0 | 0 | i | 95 | / | / | / | /
Oc1ccccc1-c1cc(C(F)(F)C(F)F)[nH]n1 | i | 0 | -2 | 100* | 99 | i | i | -0.82 | -13
COc1cc(OC)cc(C(=O)NCCNc2nc3cc(C)cc(C)c3cc2C#N)c1 | i | -1 | 1 | i | 102 | / | / | / | /
CCOC(=O)[C@H](O)[C@@H](O)c1cccc([C@H](O)[C@@H](O)C(=O)OCC)c1 | i | -2 | -2 | i | 94 | / | / | / | /
Cc1ccc(S(=O)(=O)N(C)C)cc1NC(=O)C(C)N(C)CCOc1ccc(Cl)cc1 (stereo unspecified) | i | 0 | 0 | 25* | 89 | i | i | -1 | -12
SMILES | TMEM16A act | DAGLB inhibitor | hiPSC survival | TMEM16A inh | ABCB6 inh MLPCN | TMEM16A reconf | HEK293 Ca mobil | YFP-HEK293 quench | ClC-1 rat inh
CN(Cc1cc2ccccc2[nH]c1=O)S(C)(=O)=O | i | 0 | 2 | i | 96 | / | / | / | /
Cc1ccc(NC(NC(=O)c2cccs2)C(Cl)(Cl)Cl)cc1C (stereo unspecified) | i | -4 | -2 | 100* | 91 | 28%* | i | -1.2 | -10
CC1CCN(S(=O)(=O)c2ccc(NC(=O)c3ccncc3)cc2)CC1 | i | 1 | 0 | i | 93 | / | / | / | /
Oc1c(C=Nc2cccnc2)sc2ccccc12 | i | -1 | -1 | i | 108 | i | i | -1 | -5
CCn1c(N2CCN(S(=O)(=O)c3ccc(Cl)cc3)CC2)nc2ccccc21 | i | -3 | 0 | 25* | 90 | i | i | -1.3 | -8
CC(C)C[C@@H]1COc2cccc(N3CCSCC3)c2S(=O)(=O)N1 | / | / | -1 | / | 96 | / | / | / | /
O=C(Nc1nnc(CSCc2ccc(Cl)cc2)s1)c1cccc([N+](=O)[O-])c1 | i | 3 | 16 | 25* | 94 | i | i | -1.1 | -6
Cc1cc(C)c(C2=Nn3c(C)nnc3SC2C)cc1C (stereo unspecified) | i | 3 | -1 | i | 92 | / | / | / | /
COc1ccccc1N1CCN(C(=O)c2sc3nc(-c4ccc(F)cc4)cn3c2C)CC1 | i | -1 | 2 | 25* | 90 | i | i | -0.92 | -7
CCCOc1ccc(Cl)cc1/C=C1/C(=O)ON=C1C | i | 1 | 0 | i | 100 | / | / | / | /
c1ccc(Cn2ccc(-c3cnc(-c4ccccc4)s3)n2)cc1 | i | -6 | 1 | 100* | 96 | 45%* | i | -0.94 | -11
CCOc1ccc(-n2c(=O)c3sccc3n(CC(=O)NCC3CCCO3)c2=O)cc1 (stereo unspecified) | i | 1 | 0 | i | 94 | / | / | / | /
CCOc1cc(C)cc2oc(=O)cc(-c3ccccc3)c12 | i | -9 | 0 | 25* | 98 | i | i | -1.3 | -4
CCC(=O)c1ccc(OCC(=O)OCC(=O)NCCCc2ccccc2)cc1 | i | 1 | 0 | i | 100 | / | / | / | /
